# Test results: PubChem BioAssay (Tox21)
# Results filed as inconclusive are left out. Active and inactive are the calls of the source. Unless noted, calls follow the shape of the full dose curve.
# Target: D(2) dopamine receptor (Homo sapiens) (UniProt P14416)
# Test: Dopamine D2 receptor (DRD2) small molecule agonists, cell-based qHTS assay (AID 1963594); also: nearly all actives have a fitted effect of over 35% in size
# Conditions: HEK293-DRD2 cAMP HTRF, agonist mode, 30 min; series mostly up to 92.4 µM; activation: at the top concentration
# How it was run: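 cAMP accumulation in DRD2-HEK293 cells measured by HTRF after 1 h detection; compounds added 10 min before NKH477 (200nM […]) forskolin-analogue stimulation, 30 min at room temperature, with Ro20-1724 present at 0.1 mM final.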
# % is scaled to controls: 0 for no effect and ±100 for the full control effect.
# Sequence of D(2) dopamine receptor (Homo sapiens) (P14416 whole entry, looked up): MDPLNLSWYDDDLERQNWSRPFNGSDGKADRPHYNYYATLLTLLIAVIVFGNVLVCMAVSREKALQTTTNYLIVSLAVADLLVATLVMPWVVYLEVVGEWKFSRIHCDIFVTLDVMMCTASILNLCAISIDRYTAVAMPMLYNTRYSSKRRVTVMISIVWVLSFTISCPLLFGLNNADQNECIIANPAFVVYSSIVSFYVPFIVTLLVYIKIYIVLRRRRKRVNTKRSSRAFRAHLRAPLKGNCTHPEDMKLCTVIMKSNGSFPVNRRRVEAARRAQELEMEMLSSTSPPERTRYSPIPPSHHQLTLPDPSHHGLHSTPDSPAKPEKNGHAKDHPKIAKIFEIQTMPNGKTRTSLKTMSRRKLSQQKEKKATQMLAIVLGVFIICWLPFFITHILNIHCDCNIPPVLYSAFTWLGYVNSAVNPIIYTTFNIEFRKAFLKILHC
Structure (SMILES),activation,Potency
Nc1c(NC/C=C\COc2cc(CN3CCCCC3)ccn2)c(=O)c1=O,-7.29% [at 19 µM] (inactive),
O=S(=O)(O)c1ccc2cc(O)c(S(=O)(=O)O)cc2c1,-0.236% (inactive),
COCCOCCOCCOCCOC,2.24% (inactive),
CCCO,-2.8% (inactive),
O=[N+]([O-])c1ccc(Oc2ccc([N+](=O)[O-])cc2)cc1,4.59% (inactive),
CCCCCCCN,-0.206% (inactive),
CS(C)(=O)=O,2.58% (inactive),
O=c1[nH]c(=O)c2cn[nH]c2[nH]1,1.45% (inactive),
CCC(COC(=O)CCS)(COC(=O)CCS)COC(=O)CCS,-1.91% (inactive),
CC(C)N=C(N)/N=C(\N)Nc1ccc(Cl)cc1,12.1% [at 42.5 µM] (inactive),
CC(C)(C)c1ccc(O)c(C(C)(C)C)c1,,inactive
CCCCCCCC(=O)N(C)C,-1.2% (inactive),
CCCCC(C)C(=O)O (stereo not given),2.07% (inactive),
CCO[Si](CCCN=C=O)(OCC)OCC,-5.47% (inactive),
Cc1ccc(N=Nc2c(O)ccc3ccccc23)c(C)c1,-6.3% [at 42.5 µM] (inactive),
CCCOCCO,,inactive
COc1ccc(N=[N+]([O-])c2ccc(OC)cc2)cc1,6.32% (inactive),

Structure (SMILES),activation,Potency
Cc1cc(N)n(-c2ccccc2)n1,7.5% (inactive),
O=C1OC(=O)c2ccccc21,1.27% (inactive),
OC[C@H]1O[C@H](O[C@H]2O[C@H](CO)[C@@H](O)[C@H](O)[C@H]2O)[C@H](O)[C@@H](O)[C@@H]1O,-1.59% (inactive),
CCSC(=O)N(CC)CC,2.71% (inactive),
CCCCC(=O)N(C)C,-0.651% (inactive),
CC(=O)NC(Cc1ccccc1)C(=O)O (stereo not given),-11.3% [at 42.5 µM] (inactive),
C=C(C)C(=O)NCCC[N+](C)(C)C,3.29% (inactive),
CCCC(C)CCC(C)=O (stereo not given),1.21% (inactive),
C/C=C/C(=O)C1=C(C)C=CCC1(C)C,-1.18% (inactive),
NS(=O)(=O)c1ccccc1OC(F)(F)F,1.71% (inactive),
CC(=O)Oc1ccccc1C(=O)Nc1ncc([N+](=O)[O-])s1,,inactive
C1CN(CCOCCN2CCOCC2)CCO1,-0.838% (inactive),
CC(=O)CC/C=C(\C)CC/C=C(\C)CC/C=C(\C)CCC=C(C)C,-4.89% [at 42.5 µM] (inactive),
C=CCOCC(O)CO (stereo not given),-6.32% (inactive),
CC(CCC(=O)O)C(=O)O (stereo not given),0.0317% (inactive),
CCOC(C)(C)C,0.0373% (inactive),
CC(C)CC(O)Cc1ccccc1 (stereo not given),8.29% (inactive),

# Target: D(2) dopamine receptor (Homo sapiens) (UniProt P14416)
# Test: Dopamine D2 receptor (DRD2) small molecule antagonists, cell-based qHTS assay (AID 1963595; active = well fitted inhibition curve with a large enough effect in the signal ratio in the repeat runs, with a control signal flat; the % refers to the signal ratio)
# Conditions: HEK293-DRD2 cAMP HTRF antagonist mode; series mostly up to 92.4 µM; activity change, negative = inhibition: at the top concentration
# How it was run: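 Cells were plated and grown for 24 h at 37 °C. Ro20-1724 (0.1 mM final) went in first, then compound for 10 min. NKH477 (200 nM) with quinpirole (12 nM) followed for 30 min at RT, then HTRF detection reagents for 1 h.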
Structure (SMILES),"activity change, negative = inhibition",Potency
Nc1c(NC/C=C\COc2cc(CN3CCCCC3)ccn2)c(=O)c1=O,0.891% [at 18.9 µM] (inactive),
O=S(=O)(O)c1ccc2cc(O)c(S(=O)(=O)O)cc2c1,-0.228% (inactive),
COCCOCCOCCOCCOC,-0.516% (inactive),
COCCOCCOCCOCCOCCO,18.2% (inactive),
CCCO,4.85% (inactive),
O=[N+]([O-])c1ccc(Oc2ccc([N+](=O)[O-])cc2)cc1,-2.01% (inactive),
CC[N+](C)(C)c1cccc(O)c1,6.08% [at 42.5 µM] (inactive),
CCCCCCCN,4.29% (inactive),
CS(C)(=O)=O,5.79% (inactive),
O=c1[nH]c(=O)c2cn[nH]c2[nH]1,-1.68% (inactive),
CCC(COC(=O)CCS)(COC(=O)CCS)COC(=O)CCS,-16.5% (inactive),
CC(C)N=C(N)/N=C(\N)Nc1ccc(Cl)cc1,1.75% [at 42.5 µM] (inactive),
CCCCCCCC(=O)N(C)C,3.88% (inactive),
CCCCC(C)C(=O)O (stereo not given),7.25% (inactive),
Cc1ccc(N=Nc2c(O)ccc3ccccc23)c(C)c1,-4.55% [at 42.5 µM] (inactive),
COc1ccc(N=[N+]([O-])c2ccc(OC)cc2)cc1,-0.625% (inactive),

Structure (SMILES),"activity change, negative = inhibition",Potency
Cc1cc(N)n(-c2ccccc2)n1,-0.0891% (inactive),
O=C1OC(=O)c2ccccc21,6.53% (inactive),
OC[C@H]1O[C@H](O[C@H]2O[C@H](CO)[C@@H](O)[C@H](O)[C@H]2O)[C@H](O)[C@@H](O)[C@@H]1O,-12.5% (inactive),
CCCCC(=O)N(C)C,-2.41% (inactive),
C=C(C)C(=O)NCCC[N+](C)(C)C,1.39% (inactive),
CCCC(C)CCC(C)=O (stereo not given),14.1% (inactive),
C/C=C/C(=O)C1=C(C)C=CCC1(C)C,-2.63% (inactive),
NS(=O)(=O)c1ccccc1OC(F)(F)F,10.9% (inactive),
CC(=O)Oc1ccccc1C(=O)Nc1ncc([N+](=O)[O-])s1,,inactive
CC(=O)CC/C=C(\C)CC/C=C(\C)CC/C=C(\C)CCC=C(C)C,1.5% [at 42.5 µM] (inactive),
CC(CCC(=O)O)C(=O)O (stereo not given),-2.48% (inactive),
CCOC(C)(C)C,-3.21% (inactive),
O=Cc1cccc([N+](=O)[O-])c1,-1.15% (inactive),
CC(C)CC(O)Cc1ccccc1 (stereo not given),-0.124% (inactive),
CC(=O)OCCN(CCOC(C)=O)c1ccc(N=Nc2ccc([N+](=O)[O-])cc2C#N)cc1,-2.74% (inactive),
